# POLH inh – qHTS for Inhibitors of Polymerase Eta | DNA polymerase eta (Homo sapiens), Q9Y253 | recombinant Pol eta, fluorescent DNA replication assay | Potency, µM (top dose mostly 114 µM), inactives show top-dose activity change, negative = inhibition, actives largely listed as inhibitors | actives 1.2% (n = 390,000) | AID 588591, 2011; note: % is set by controls: 0 for no effect and ±100 for the full control effect
#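 Fluorescent replication assay: 50 nM final substrate added after a 15 min room-temperature compound preincubation with 10 nM enzyme. Signal taken at 0 min and again at 10 min.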
# L3MBTL1 block – qHTS Assay for the Inhibitors of L3MBTL1 | AlphaScreen L3MBTL1–H3K9me1 peptide binding | Potency, µM (titrated, usually from 57.1 µM), inactives show at the top dose activity, negative = inhibition, hits mostly inhibitors | actives 0.66% (n = 230,000) | AID 485360, 2010; note: % is set by controls: 0 for no effect and ±100 for the full control effect; nearly all actives have a fitted effect of over 60% in size
#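 L3MBTL1 (50 nM) pre-complexed 30 min with biotinylated H3(1-15)K9me1 peptide (75 nM), then compounds added for 30 min at room temperature; AlphaScreen streptavidin donor/nickel chelate acceptor beads (10 ug/mL final) read after 30 min dark incubation.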
# Pol iota inh – qHTS for Inhibitors of Polymerase Iota; Pol iota fluorescent replication assay, 10 min; Potency, µM (doses to about 115 µM), inactives show top-dose activity, negative = inhibition, hits mostly inhibitors; actives 1% (n = 390,000); AID 588590, 2011
#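 Pol iota at 10 nM preincubated 15 min with compounds at room temperature; reaction started with fluorescent substrate, 50 nM final. Fluorescence read kinetically at 0 and 10 min; buffer-only wells as negative control.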
# POLK inh – qHTS for Inhibitors of Polymerase Kappa. purified Pol kappa, fluorescent DNA synthesis assay, 10 min. Potency, µM (titrated, usually from 107 µM), for inactives: at the top dose activity, negative = inhibition, usual class: inhibitors. actives 0.53% (n = 400,000); note: % is set by controls: 0 for no effect and ±100 for the full control effect
# Target sequence (Q9UBT6 whole entry, looked up): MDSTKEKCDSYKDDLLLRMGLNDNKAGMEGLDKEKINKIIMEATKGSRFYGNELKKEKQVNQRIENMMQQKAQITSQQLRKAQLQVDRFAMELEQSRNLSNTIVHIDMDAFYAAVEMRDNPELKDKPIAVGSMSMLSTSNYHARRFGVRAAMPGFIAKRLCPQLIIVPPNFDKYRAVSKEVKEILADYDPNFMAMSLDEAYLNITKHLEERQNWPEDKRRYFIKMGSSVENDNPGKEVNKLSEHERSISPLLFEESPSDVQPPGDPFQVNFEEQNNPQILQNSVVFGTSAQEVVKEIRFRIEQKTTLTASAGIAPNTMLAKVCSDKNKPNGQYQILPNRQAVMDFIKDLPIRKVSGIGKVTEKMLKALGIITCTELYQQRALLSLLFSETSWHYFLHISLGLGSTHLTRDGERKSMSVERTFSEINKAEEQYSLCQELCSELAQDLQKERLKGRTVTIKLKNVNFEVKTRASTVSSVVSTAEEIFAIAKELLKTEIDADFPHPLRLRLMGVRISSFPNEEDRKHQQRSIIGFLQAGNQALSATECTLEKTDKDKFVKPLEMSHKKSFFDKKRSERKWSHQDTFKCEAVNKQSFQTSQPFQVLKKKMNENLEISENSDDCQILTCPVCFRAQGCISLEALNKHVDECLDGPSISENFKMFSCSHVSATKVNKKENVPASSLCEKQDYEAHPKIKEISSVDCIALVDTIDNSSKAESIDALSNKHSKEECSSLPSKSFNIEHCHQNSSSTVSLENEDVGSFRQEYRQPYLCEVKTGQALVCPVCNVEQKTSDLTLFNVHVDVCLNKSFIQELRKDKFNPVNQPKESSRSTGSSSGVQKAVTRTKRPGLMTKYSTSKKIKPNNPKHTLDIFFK
#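 Enzyme at 10 nM met test compounds for 15 min at room temperature. Substrate addition (50 nM final) began the reaction, which was monitored by fluorescence at 0 and 10 min.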
# Pol beta inh – qHTS Assay for Inhibitors of DNA Polymerase Beta | P06746 | Pol beta primer extension/strand displacement, fluorescence kinetic | Potency, µM (highest dose often 114 µM), without a hit: at the top dose activity change, negative = inhibition, usual class: inhibitors | actives 1.3% (n = 340,000) | AID 485314, 2010; note: % is set by controls: 0 for no effect and ±100 for the full control effect
#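 Kinetic readout of DNA synthesis with strand displacement by Pol beta. Compound and 10 nM enzyme sit 15 min at room temperature; 50 nM substrate starts the reaction, read immediately and at 10 min.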
# WRN inhibitor – qHTS for Inhibitors of WRN Helicase; actives 0.46% (n = 360,000); Potency, µM (titrated, usually from 114 µM), for inactives: at the highest dose activity change, negative = inhibition, hits mostly inhibitors; AID 651768, 2012; Bifunctional 3'-5' exonuclease/ATP-dependent helicase WRN (Homo sapiens), Q14191; WRN helicase unwinding, fluorescent forked duplex, kinetic; note: % is set by controls: 0 for no effect and ±100 for the full control effect; nearly all actives have a fitted effect of over 55% in size
#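 Enzyme (20 nM final) and test compound sit together 15 min at room temperature before substrate addition. Substrate is a single-forked duplex oligonucleotide (100 nM) labelled with fluorophore and quencher, with 2 mM ATP; helicase unwinding raises red fluorescence, read kinetically.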
# Starred values were filed as active, the others as inactive; ? = inconclusive; . = not tested or not shown; [ ] = remark or other dose. Most compounds without a hit are left out; they make up all but 2.5% or so of the library. Calls come from the whole dose curve; as a rule, active = well fitted curve in the direction sought with a large enough effect; inconclusive = small, poorly fitted or top-dose-only effect, or another doubt; inactive = no such curve, though single readings can be large; an effect the other way counts as inactive or inconclusive. Potency is the fitted concentration of half-maximal effect.
SMILES,POLH inh,L3MBTL1 block,Pol iota inh,POLK inh,Pol beta inh,WRN inhibitor
CCc1nc2c(OCC3CCCCC3)cccn2c1N(C)C(=O)c1ccc(C)cc1,.,.,.,.,.,-6%
O=C(O)c1ccc(S(=O)(=O)c2ccc([N+](=O)[O-])cc2[N+](=O)[O-])cc1,79µM*,.,1.1µM*,-23%,8%,?
N#Cc1c(NC(=O)CSc2nnc(-c3ccco3)n2-c2ccccc2)sc2c1CCC2,?,.,?,?,25µM*,-30%[57.1 µM]
Cc1cccc(-c2nc(SCC(=O)Nc3cccc(C(F)(F)F)c3)n3[nH]c(=O)cc3n2)c1,-19%,.,?,-26%,40µM*,.
Cc1ccc(O)c(N=CC2=C(O)c3ccccc3C2=O)c1,18µM*,?,?,-25%,?,-11%[11.6 µM]
O=C(COC(=O)c1cc([N+](=O)[O-])ccc1N1CCOCC1)NCCc1ccccc1,-19%,.,31%,2%,9%,-5%
O=C(Nc1cccc(N=Cc2cc(Br)cc(Br)c2O)c1)c1ccco1,?,-6%,89µM*,-19%,-1%,?
COc1ccc(CCn2c(C)cc(C(=O)COC(=O)c3ccc(NC(=O)CC#N)cc3)c2C)cc1,79µM*,.,?,?,13%,-27%
O=C(O)CSc1nc(-c2ccccc2)nc2c1oc1ccccc12,-3%,-1%,0%,-3%,-1%,-17%
Cc1cc(/C=C2/C(=N)N3C(=NC2=O)SN=C3S(C)(=O)=O)c(C)n1-c1ccc(F)cc1,?,.,-7%,?,-13%,-11%
CC(/C=C/c1ccco1)=N\NC(=O)c1cc(C)[nH]n1,79µM*,?,18µM*,?,20µM*,?
Cc1cccc(-c2nc3c(c(SCC(=O)N4CCCC4)n2)COC(C)(C)C3)c1,-7%,.,32%,8%,-1%,7%
CC(=O)c1ccc(OCCCC(=O)NCC(c2ccco2)N(C)C)cc1 (stereo not drawn),13%,-7%,10%,-5%,-2%,-3%
COCC1CCN(Cc2c(C(=O)N3CCc4ccccc4C3)nc3ccc(Cl)cn23)C1 (stereo not drawn),?,.,40µM*,?,?,-26%[11.6 µM]
COc1ccccc1C(=O)NC(=O)CSc1nnc(SC)s1,-13%,10%,17%,-1%,.,-8%
O=C(O)/C(=C\c1ccccc1OC(F)F)c1ccc(-c2ccccc2)cc1,-29%,.,61%,-30%,56µM*,-25%
COc1ccc(C=C(NC(=O)c2ccccc2)C(=O)O)cc1OC,-20%,.,8%,-11%,.,3%
Cc1cc(=O)[nH]c(/N=C(\N)Nc2ccc(Oc3ccccc3)cc2)n1,-20%,.,84%,-3%,0%,-3%
CCN1CCN(C2=CC3=CC(=C(C#N)C#N)CCC3CC2)CC1 (stereo not drawn),-11%,.,?,-10%,9%,25µM*
O=C(CCc1nc2sc3c(c2c(=O)[nH]1)CCCC3)NCCc1ccc(F)cc1,?,.,?,-17%,22µM*,-12%
O=[N+]([O-])CC(=Nc1ccc(Cl)cc1)N/N=C\c1oc(O)c2ccccc12,40µM*,.,71%,-26%,1%,-3%[11.6 µM]
COc1ccccc1C(=O)NC(=O)CSc1nnc2ccccn12,1%,4%,17%,-13%,.,-10%
O=c1cc(CSc2nnc(Nc3ccccc3)s2)nc2sccn12,?,.,-16%,-20%,?,-14%
